# Laboratory results: PubChem BioAssay (EPA / NIEHS)
# Calls of active or inactive are those of the source. The calls were made as follows: active = hit-call score of the fitted dose curve at least 0.9, where 1 is the maximum; inactive = score below 0.9.
# Columns and labels:
# Details in all cases: mRNA level, 48 h; actives raise or lower the signal
# [1] = read-out: sulfotransferase 2A1 (SULT2A1), SULT2A1 (gene 6822); assay: LTEA_HepaRG_SULT2A1: Life Technologies and Expression Analysis (LTEA) Assay for sulfotransferase 2A1 (SULT2A1) using HepaRG (AID 2283531)
# Outline: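 HepaRG human liver cells, 48 h exposure in serum-free induction medium to 8 half-log concentrations topping at 100 µM (0.5% DMSO), duplicate wells. SULT2A1 mRNA measured by TaqMan qRT-PCR, normalized to ACTB/GAPDH/POLR2A; bidirectional fit against DMSO.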
# [2] = read-out: Transforming Growth Factor (TGFA), TGFA (gene 7039); assay: LTEA_HepaRG_TGFA: Life Technologies and Expression Analysis (LTEA) Assay for Transforming Growth Factor (TGFA) using HepaRG (AID 2283532)
# Outline: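 HepaRG (human liver line), 48 h exposure, 8 conc. half-log down from 100 uM, 0.5% DMSO vehicle, duplicates; serum-free induction medium. TGFA mRNA by TaqMan qRT-PCR, ACTB/GAPDH/POLR2A normalization; gain/loss fit vs DMSO.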
# [3] = read-out: Transforming Growth Factor (TGFB1), TGFB1 (gene 7040); assay: LTEA_HepaRG_TGFB1: Life Technologies and Expression Analysis (LTEA) Assay for Transforming Growth Factor (TGFB1) Transporter using HepaRG (AID 2283533)
# Outline: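 Differentiated HepaRG cells exposed 48 hr in serum-free induction medium to eight half-log concentrations up to 100 uM (0.5% DMSO), duplicate; TGFB1 mRNA by TaqMan qRT-PCR normalised to ACTB, GAPDH, POLR2A; bidirectional fit against DMSO.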
# TIMP1, TIMP1 (gene 7076) = assay: LTEA_HepaRG_TIMP1: Life Technologies and Expression Analysis (LTEA) Assay for TIMP1 using HepaRG (AID 2283534);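 as to outcome: TaqMan qRT-PCR signal normalized to ACTB GAPDH and POLR2A housekeeping genes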
# Outline: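 Differentiated HepaRG cells exposed 48 h in serum-free induction medium, duplicates, eight half-log concentrations from 100 uM in 0.5% DMSO. TIMP1 mRNA by qRT-PCR normalized to ACTB, GAPDH, POLR2A; bidirectional fitting against DMSO.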
# [4] = read-out: Tumor necrosis factor receptor 1 (TNFRSF1A), TNFRSF1A (gene 7132); assay: LTEA_HepaRG_TNFRSF1A: Life Technologies and Expression Analysis (LTEA) Assay for Tumor necrosis factor receptor 1 (TNFRSF1A) using HepaRG (AID 2283535)
# Outline: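 Differentiated HepaRG cells in serum-free induction medium, exposed 48 h in duplicate to 8 half-log concentrations up to 100 uM in 0.5% DMSO. TNFRSF1A mRNA by Fluidigm TaqMan qRT-PCR, normalized to ACTB, GAPDH, POLR2A; bidirectional fit.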
# [5] = read-out: Thyroid Hormone Responsive (THRSP), THRSP (gene 7069); assay: LTEA_HepaRG_THRSP: Life Technologies and Expression Analysis (LTEA) Assay for Thyroid Hormone Responsive (THRSP) using HepaRG (AID 2283536)
# Outline: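 mRNA induction or loss relative to 0.5% DMSO vehicle was fitted bidirectionally across an eight-point curve whose highest exposure was 100 uM. Human HepaRG liver cells received chemicals in duplicate over 48 h before RNA extraction.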
# [6] = read-out: Cellular tumor antigen p53 (Homo sapiens) (UniProt P04637); assay: LTEA_HepaRG_TP53: Life Technologies and Expression Analysis (LTEA) Assay for Tumor Protein P53 (TP53) using HepaRG (AID 2283537)
# Outline: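 TP53 transcript measured by qRT-PCR, normalized to three housekeeping genes, after 48 h treatment of human HepaRG cultures with chemicals from 100 uM downward in half-log steps (0.5% DMSO vehicle, serum-free induction medium). Up- or down-regulation fitted against DMSO.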
# [7] = read-out: UDP glucuronosyltransferase (UGT1A1), UGT1A1 (gene 54658); assay: LTEA_HepaRG_UGT1A1: Life Technologies and Expression Analysis (LTEA) Assay for UDP glucuronosyltransferase (UGT1A1) using HepaRG (AID 2283538)
# Outline: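 Human liver HepaRG cultures receive test chemical for 48 h, up to 100 uM in 0.5% DMSO, with phenobarbital induction controls. UGT1A1 mRNA is measured by qRT-PCR and normalized to ACTB, GAPDH and POLR2A.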
# [8] = read-out: UDP glucuronosyltransferase (UGT1A6), UGT1A6 (gene 54578); assay: LTEA_HepaRG_UGT1A6: Life Technologies and Expression Analysis (LTEA) Assay for UDP glucuronosyltransferase (UGT1A6) using HepaRG (AID 2283539)
# Outline: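 Differentiated HepaRG cells, ~100,000/well, were exposed for 48 h in serum-free induction medium with 0.5% DMSO to 8-point half-log series topping at 100 uM, in duplicate. mRNA measured by Fluidigm TaqMan qRT-PCR, normalized to ACTB, GAPDH and POLR2A.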
# [9] = read-out: X-box binding protein 1 (XBP1), XBP1 (gene 7494); assay: LTEA_HepaRG_XBP1: Life Technologies and Expression Analysis (LTEA) Assay for X-box binding protein 1 (XBP1) using HepaRG (AID 2283540)
# Outline: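 Differentiated human HepaRG cells in serum-free induction medium exposed 48 h in duplicate to eight half-log concentrations up to 100 uM in 0.5% DMSO. XBP1 mRNA measured by Fluidigm TaqMan qRT-PCR, normalized to ACTB, GAPDH, POLR2A; bidirectional fitting against DMSO.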
# Cellular tumor antigen p53 (Homo sapiens), sequence (P04637 whole entry, looked up): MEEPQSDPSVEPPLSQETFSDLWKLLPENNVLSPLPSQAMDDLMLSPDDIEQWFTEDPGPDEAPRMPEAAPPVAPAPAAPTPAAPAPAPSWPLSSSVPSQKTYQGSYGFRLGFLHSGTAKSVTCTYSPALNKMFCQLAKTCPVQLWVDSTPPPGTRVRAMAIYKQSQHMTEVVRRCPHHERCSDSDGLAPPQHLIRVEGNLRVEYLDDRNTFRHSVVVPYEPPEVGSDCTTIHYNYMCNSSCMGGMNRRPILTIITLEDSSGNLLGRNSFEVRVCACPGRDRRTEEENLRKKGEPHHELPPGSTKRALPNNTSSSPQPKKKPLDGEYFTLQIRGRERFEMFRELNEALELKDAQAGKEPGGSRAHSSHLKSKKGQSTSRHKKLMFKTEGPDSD
structure (smiles),measurement,setting,value
CC1(C)CCC(=Cc2ccc(Cl)cc2)C1(O)Cn1cncn1 (stereo not drawn),outcome,[1],inactive
same,outcome,[2],inactive
same,outcome,[3],inactive
same,outcome,"TIMP1, TIMP1 (gene 7076)",inactive
same,outcome,[4],inactive
same,AC50,[5],24.1 µM (active)
same,outcome,[6],inactive
same,AC50,[7],5.72 µM (active)
same,outcome,[8],inactive
COC(=O)NC(=S)Nc1ccccc1NC(=S)NC(=O)OC,outcome,[1],inactive
same,outcome,[2],inactive
same,outcome,[3],inactive
same,outcome,"TIMP1, TIMP1 (gene 7076)",inactive
same,outcome,[4],inactive
same,outcome,[5],inactive
same,outcome,[6],inactive
same,AC50,[7],14.3 µM (active)
same,outcome,[8],inactive
OC(c1ccc(Cl)cc1)(c1ccc(Cl)cc1)C(Cl)(Cl)Cl,AC50,[1],93.9 µM (active)
same,AC50,[2],70.5 µM (active)
same,AC50,[3],50 µM (active)
same,outcome,"TIMP1, TIMP1 (gene 7076)",inactive
same,AC50,[4],50 µM (active)
same,outcome,[5],inactive
same,AC50,[6],50 µM (active)
same,AC50,[7],85.3 µM (active)
same,AC50,[8],79.3 µM (active)
O=C(Nc1ccccc1-c1ccc(Cl)cc1)c1cccnc1Cl,outcome,[1],inactive
same,outcome,[2],inactive
same,outcome,[3],inactive
same,outcome,"TIMP1, TIMP1 (gene 7076)",inactive
same,outcome,[4],inactive
same,outcome,[5],inactive
same,outcome,[6],inactive
same,outcome,[7],inactive
same,outcome,[8],inactive
COC(=O)NS(=O)(=O)c1ccc(N)cc1,outcome,[1],inactive
same,outcome,[2],inactive
same,outcome,[3],inactive
same,outcome,"TIMP1, TIMP1 (gene 7076)",inactive
same,outcome,[4],inactive
same,outcome,[5],inactive
same,outcome,[6],inactive
same,outcome,[7],inactive
same,outcome,[8],inactive
Cc1ccc(N=CN(C)C=Nc2ccc(C)cc2C)c(C)c1,outcome,[1],inactive
same,outcome,[2],inactive
same,outcome,[3],inactive
same,outcome,"TIMP1, TIMP1 (gene 7076)",inactive
same,outcome,[4],inactive
same,outcome,[5],inactive
same,outcome,[6],inactive
same,AC50,[7],39.3 µM (active)
same,outcome,[8],inactive
Cn1c(-c2ccccc2)cc(-c2ccccc2)[n+]1C,AC50,[1],50 µM (active)
same,outcome,[2],inactive
same,outcome,[3],inactive
same,AC50,"TIMP1, TIMP1 (gene 7076)",82.9 µM (active)
same,AC50,[4],72.2 µM (active)
same,AC50,[5],50 µM (active)
same,AC50,[6],86.5 µM (active)
same,AC50,[7],39.9 µM (active)
same,AC50,[8],75.2 µM (active)
CCCCC(O)(Cn1cncn1)c1ccc(Cl)cc1Cl (stereo not drawn),AC50,[1],76.3 µM (active)
same,AC50,[2],71.8 µM (active)
same,AC50,[3],61.2 µM (active)
same,outcome,"TIMP1, TIMP1 (gene 7076)",inactive
same,outcome,[4],inactive
same,AC50,[5],9.77 µM (active)
same,AC50,[6],72.4 µM (active)
same,AC50,[7],81.4 µM (active)
same,AC50,[8],73.4 µM (active)
CC(C)Nc1nc(Cl)nc(NC(C)C)n1,outcome,[1],inactive
same,outcome,[2],inactive
same,outcome,[3],inactive
same,outcome,"TIMP1, TIMP1 (gene 7076)",inactive
same,outcome,[4],inactive
same,outcome,[5],inactive
same,outcome,[6],inactive
same,AC50,[7],8.13 µM (active)
same,outcome,[8],inactive
Nc1c(Cl)c(Cl)nc(C(=O)O)c1Cl,outcome,[1],inactive
same,outcome,[2],inactive
same,outcome,[3],inactive
same,outcome,"TIMP1, TIMP1 (gene 7076)",inactive
same,outcome,[4],inactive
same,outcome,[5],inactive
same,outcome,[6],inactive
same,outcome,[7],inactive
same,outcome,[8],inactive
Clc1cccc(C(Cl)(Cl)Cl)n1,outcome,[1],inactive
same,outcome,[2],inactive
same,outcome,[3],inactive
same,outcome,"TIMP1, TIMP1 (gene 7076)",inactive
same,outcome,[4],inactive
same,outcome,[5],inactive
same,outcome,[6],inactive
same,AC50,[7],50 µM (active)
same,outcome,[8],inactive
CNC(=O)Oc1cccc2ccccc12,outcome,[1],inactive
same,outcome,[2],inactive
same,outcome,[3],inactive
same,outcome,"TIMP1, TIMP1 (gene 7076)",inactive
same,outcome,[4],inactive
same,outcome,[5],inactive
same,outcome,[6],inactive
same,AC50,[7],50 µM (active)
same,outcome,[8],inactive
COCC(=O)N(c1c(C)cccc1C)C(C)C(=O)OC (stereo not drawn),outcome,[1],inactive
same,outcome,[2],inactive
same,outcome,[3],inactive
same,outcome,"TIMP1, TIMP1 (gene 7076)",inactive
same,outcome,[4],inactive
same,outcome,[5],inactive
same,outcome,[6],inactive
same,outcome,[7],inactive
same,outcome,[8],inactive
CC(C)N1C(=O)c2ccccc2NS1(=O)=O,outcome,[1],inactive
same,outcome,[2],inactive
same,outcome,[3],inactive
same,outcome,"TIMP1, TIMP1 (gene 7076)",inactive
same,outcome,[4],inactive
same,outcome,[5],inactive
same,outcome,[6],inactive
same,outcome,[7],inactive
same,outcome,[8],inactive
CN/C(=N\[N+](=O)[O-])NCc1cnc(Cl)s1,outcome,[1],inactive
same,outcome,[2],inactive
same,outcome,[3],inactive
same,outcome,"TIMP1, TIMP1 (gene 7076)",inactive
same,outcome,[4],inactive
same,AC50,[5],50 µM (active)
same,outcome,[6],inactive
same,AC50,[7],50 µM (active)
same,outcome,[8],inactive
CN=C=S,outcome,[1],inactive
same,outcome,[2],inactive
same,outcome,[3],inactive
same,outcome,"TIMP1, TIMP1 (gene 7076)",inactive
same,outcome,[4],inactive
same,outcome,[5],inactive
same,outcome,[6],inactive
same,outcome,[7],inactive
same,outcome,[8],inactive
CCSC(=O)N1CCCCCC1,outcome,[1],inactive
same,outcome,[2],inactive
same,outcome,[3],inactive
same,outcome,"TIMP1, TIMP1 (gene 7076)",inactive
same,outcome,[4],inactive
same,outcome,[5],inactive
same,outcome,[6],inactive
same,outcome,[7],inactive
same,outcome,[8],inactive
COc1ccc(-c2ccccc2)cc1NNC(=O)OC(C)C,outcome,[1],inactive
same,outcome,[2],inactive
same,outcome,[3],inactive
same,outcome,"TIMP1, TIMP1 (gene 7076)",inactive
same,outcome,[4],inactive
same,outcome,[5],inactive
same,outcome,[6],inactive
same,outcome,[7],inactive
same,outcome,[8],inactive
same,outcome,[9],inactive
